The values that follow come from PubChem BioAssay (NCATS).

Experiment [1] is described as follows: qHTS for Inhibitors of the Functional Ribonucleoprotein Complex (vRNP) of Lassa (LASV) Arenavirus: LASV Primary Screen - GLuc reporter signal (AID 1347082; calls by dose curve; tested in HEK293 reporter line; further: series mostly up to about 57 µM; nearly all actives have a fitted effect of over 60% in size).
A short description of experiment [2]: qHTS for Inhibitors of the Functional Ribonucleoprotein Complex (vRNP) of Lassa (LASV) Arenavirus: Viability assay - alamar blue signal for LASV Primary Screen (AID 1347083; calls by dose curve; tested in HEK293 reporter line; further: nearly all actives have a fitted effect of over 80% in size; further: potency means the concentration at half of the fitted maximal effect; on activity change, negative = reduced viability: series mostly up to about 57 µM).
The nature of experiment [3]: qHTS for Inhibitors of the Functional Ribonucleoprotein Complex (vRNP) of Lymphocytic Choriomeningitis Arenaviruses (LCMV): Viability assay - alamar blue signal for LCMV Primary Screen (AID 1347085; calls by dose curve; tested in HEK293 reporter line; further: nearly all actives have a fitted effect of over 80% in size; further: potency means the concentration at half of the fitted maximal effect; on activity change, negative = lower viability: series mostly up to about 57 µM). A general note: qHTS replaces the single test concentration by a dilution series.
Experiment [4] addresses Nucleoprotein (Lymphocytic choriomeningitis virus (strain Armstrong)) (UniProt P09992). As to the kind of experiment: qHTS for Inhibitors of the Functional Ribonucleoprotein Complex (vRNP) of Lymphocytic Choriomeningitis Arenaviruses (LCMV): LCMV Primary Screen - GLuc reporter signal (AID 1347086). Further: series mostly up to about 57 µM; nearly all actives have a fitted effect of over 70% in size.

Structures are written as SMILES. Records with an inconclusive call do not appear. Unmarked numbers belong to inactive results. Active and inactive are the calls of the source. Unless noted, the call rests on the fitted dose curve.
On the % scale 0 is the no-effect control and ±100 the full control effect.

Sequence of Nucleoprotein (Lymphocytic choriomeningitis virus (strain Armstrong)) (P09992 whole entry, looked up): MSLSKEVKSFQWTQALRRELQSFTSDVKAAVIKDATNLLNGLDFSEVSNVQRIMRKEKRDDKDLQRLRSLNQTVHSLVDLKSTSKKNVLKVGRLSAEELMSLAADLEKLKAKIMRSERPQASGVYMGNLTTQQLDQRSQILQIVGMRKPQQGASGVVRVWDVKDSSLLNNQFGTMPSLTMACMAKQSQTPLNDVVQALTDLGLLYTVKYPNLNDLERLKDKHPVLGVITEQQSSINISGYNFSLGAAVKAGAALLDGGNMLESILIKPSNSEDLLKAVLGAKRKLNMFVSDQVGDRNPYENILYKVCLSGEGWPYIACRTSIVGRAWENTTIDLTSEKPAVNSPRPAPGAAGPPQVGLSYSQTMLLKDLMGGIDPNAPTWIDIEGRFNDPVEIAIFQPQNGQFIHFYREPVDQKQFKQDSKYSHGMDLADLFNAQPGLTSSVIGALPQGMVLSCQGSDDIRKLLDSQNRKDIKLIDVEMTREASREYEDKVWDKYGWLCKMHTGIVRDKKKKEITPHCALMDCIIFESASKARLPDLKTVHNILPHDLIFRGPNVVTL

With `N[C@@H](CSS(=O)(=O)O)C(=O)O`, the Potency result in experiment [1], in experiment [2], in experiment [3] and in experiment [4] was “inactive” each time.
For `CC(C)C/C=C(\C=O)c1ccccc1`, the Potency entry in experiment [1], in experiment [2], in experiment [3] and in experiment [4] was “inactive” in each case.
With `CC(C)CCOC(=O)CC(C)C`, the Potency result in experiment [1], in experiment [2], in experiment [3] and in experiment [4] was “inactive” each time.
Consider `C[C@]12C[C@H](O)CC(CO)(CO)C1[C@H](O)C[C@@]13CC4[C@@H](CC12)[C@@]4(C)C3` (stereo partly specified), for which the Potency entry in experiment [1], in experiment [2], in experiment [3] and in experiment [4] was “inactive” each time.
With `COc1ccc2c(=O)c(-c3ccc(OC)c(OC)c3)coc2c1`, the Potency entry in experiment [1], in experiment [2], in experiment [3] and in experiment [4] was “inactive” in each case.
For `CCc1nccc2c1[nH]c1ccccc12`, the Potency result in experiment [1], in experiment [2], in experiment [3] and in experiment [4] was “inactive” throughout.
In the case of `CC1(C)O[C@H]2C[C@@H]3[C@H]4CCC5=CC(=O)C=C[C@]5(C)[C@@]4(F)[C@@H](O)C[C@]3(C)[C@]2(C(=O)CO)O1`, the Potency entry in experiment [1], in experiment [2], in experiment [3] and in experiment [4] was “inactive” throughout.
`COC(=O)C1=CO[C@@H](C)[C@@H]2CN3CCc4c([nH]c5ccccc45)[C@@H]3C[C@H]12`: the Potency entry in experiment [1], in experiment [2], in experiment [3] and in experiment [4] was “inactive” each time.
Regarding `COC1CC(C)C(OC)c2cc(O)cc(c2O)NC(=O)C(C)=CC=CC(C)C(OC(N)=O)C(C)=CC(C)C1OC` (stereo unspecified), the Potency result in experiment [1], in experiment [2], in experiment [3] and in experiment [4] was “inactive” each time.
On to `COc1c2c(nc3occc13)C(CCC(C)(C)O)(OC)C(O)CC2` (stereo unspecified), for which the Potency result in experiment [1], in experiment [2], in experiment [3] and in experiment [4] was “inactive” each time.
As for `COC(=O)c1nccc2c1[nH]c1ccccc12`, the Potency entry in experiment [1], in experiment [2], in experiment [3] and in experiment [4] was “inactive” each time.
For `CC(O)C1C(=O)N2C(C(=O)O)=C(SC3CNC(C(=O)N(C)C)C3)C(C)C12` (stereo unspecified), the Potency result in experiment [1], in experiment [2], in experiment [3] and in experiment [4] was “inactive” throughout.
As for `OC1O[C@H](c2ccc3c(c2)OCO3)[C@H]2CO[C@H](c3ccc4c(c3)OCO4)[C@@H]12` (stereo partly specified), the Potency entry in experiment [1], in experiment [2], in experiment [3] and in experiment [4] was “inactive” each time.
On to `CC/C=C\CC/C=C/CO`, for which the Potency entry in experiment [1], in experiment [2], in experiment [3] and in experiment [4] was “inactive” in each case.
Turning to `CCN1C[C@]2(COC)CC[C@H](O)[C@@]34C5C[C@@H]6[C@@H](OC)C[C@@](O)(C5[C@H]6O)[C@](O)([C@@H](OC)C23)[C@@H]14` (stereo partly specified), the Potency result in experiment [1], in experiment [2], in experiment [3] and in experiment [4] was “inactive” each time.
Regarding `CSc1c(Cl)c(Cl)c(Cl)c(Cl)c1Cl`, the Potency entry in experiment [1], in experiment [2], in experiment [3] and in experiment [4] was “inactive” in each case.
Consider `CC(C)=CCc1c(O)cc(O)c2c1OC(c1ccc(O)cc1)CC2=O` (stereo unspecified), for which the Potency entry in experiment [1], in experiment [2], in experiment [3] and in experiment [4] was “inactive” each time.
Consider `CC1NC(C(=O)O)Cc2c1[nH]c1ccccc21` (stereo unspecified), for which the Potency result in experiment [1], in experiment [2], in experiment [3] and in experiment [4] was “inactive” in each case.
Take `CC1OCCC1=O` (stereo unspecified): the Potency entry in experiment [1], in experiment [2], in experiment [3] and in experiment [4] was “inactive” throughout.
For the molecule `C=C1CCC2C(C)(C)[C@@H](O)CC[C@@]2(C)[C@@H]1COc1ccc2ccc(=O)oc2c1` (stereo partly specified), the Potency result in experiment [1], in experiment [2], in experiment [3] and in experiment [4] was “inactive” throughout.
Regarding `C[C@@H]1CC2OC(=O)[C@@]3(C)C(=O)CC[C@@](C)(C23)[C@@]1(O)CCc1ccoc1` (stereo partly specified), the Potency entry in experiment [1], in experiment [2], in experiment [3] and in experiment [4] was “inactive” each time.
As to `COc1ccc(C(C)=O)cc1`, the Potency result in experiment [1], in experiment [2], in experiment [3] and in experiment [4] was “inactive” each time.
Turning to `COc1ccc(C(=O)/C=C/c2ccc(O)cc2)c(O)c1CC=C(C)C`, the Potency entry in experiment [1], in experiment [2], in experiment [3] and in experiment [4] was “inactive” throughout.
For the molecule `CCCCCCCCCCCCCCCCCCCCCCCCCCCCCC`, the Potency result in experiment [1], in experiment [2], in experiment [3] and in experiment [4] was “inactive” in each case.
In the case of `O=C1c2c(O)cc(O)cc2O[C@@]12c1c(cc(O)c3c1O[C@H](c1ccc(O)cc1)[C@@H](O)C3)O[C@@H]2c1ccc(O)cc1`, the Potency entry in experiment [1], in experiment [2], in experiment [3] and in experiment [4] was “inactive” each time.
On to `COc1c2c(cc3oc(CO[C@@H]4O[C@H](CO)[C@@H](O)[C@H](O)[C@H]4O)cc(=O)c13)O[C@H](C(C)(C)O)C2`, for which the Potency result in experiment [1], in experiment [2], in experiment [3] and in experiment [4] was “inactive” in each case.
As for `O=C(Nc1cccc(Nc2ncc(Br)c(NCCc3cnc[nH]3)n2)c1)N1CCCC1`, the Potency result in experiment [1] and in experiment [4] was “inactive” each time. For the same molecule, the Potency in experiment [2] was 21.7 µM (active); in experiment [3], 27.3 µM (active).
Regarding `C=CC(C)(C)O[C@@H]1O[C@H](CO)[C@@H](O)[C@H](O)[C@H]1O`, the Potency result in experiment [1], in experiment [2], in experiment [3] and in experiment [4] was “inactive” throughout.
In the case of `COC(=O)c1cc(O)cc(OC)c1C(=O)c1c(O)cc(C)cc1O`, the Potency entry in experiment [1], in experiment [2], in experiment [3] and in experiment [4] was “inactive” in each case.
Regarding `COc1ccc(-c2cnc(-c3cccnc3)o2)cc1`, the Potency result in experiment [1], in experiment [2], in experiment [3] and in experiment [4] was “inactive” each time.
As to `CC1(C)C=Cc2c(c3ccccc3[nH]c2=O)O1`, the Potency entry in experiment [1], in experiment [2], in experiment [3] and in experiment [4] was “inactive” in each case.
As for `CC1=C(C(=O)O)N2C(=O)C(NC(=O)CCCC(=O)O)C2SC1` (stereo unspecified), the Potency entry in experiment [1], in experiment [2], in experiment [3] and in experiment [4] was “inactive” each time.
Regarding `COc1cc(C2c3cc4c(c(O)c3CC3COC(=O)C32)OCO4)cc(OC)c1O` (stereo unspecified), the Potency result in experiment [1], in experiment [2], in experiment [3] and in experiment [4] was “inactive” in each case.
Regarding `CC/C=C\C/C=C\C/C=C\C/C=C\C=C\C(O)CCCC(=O)O` (stereo unspecified), the activity change, negative = inhibition is 1.12% [at 0.757 µM] in experiment [1] and 1.64% [at 0.757 µM] in experiment [4]. In experiment [2], the activity change, negative = reduced viability was 9.64% [at 0.757 µM]. In addition, the activity change, negative = lower viability in experiment [3] is 6.07% [at 0.757 µM].
On to `CN1C2CCC1CC(OC(=O)c1cccc(O)c1)C2` (stereo unspecified), for which the Potency entry in experiment [1], in experiment [2], in experiment [3] and in experiment [4] was “inactive” each time.
For `O=C1c2c(O)cc(O)cc2O[C@H](c2cc(O)c(O)c(O)c2)[C@H]1O`, the Potency entry in experiment [1], in experiment [2], in experiment [3] and in experiment [4] was “inactive” throughout.
`NC(=O)NCCCC(=O)O`: the Potency entry in experiment [1], in experiment [2], in experiment [3] and in experiment [4] was “inactive” throughout.
In the case of `O=c1ccc2ccc(O[C@@H]3O[C@H](CO)[C@@H](O)[C@H](O)[C@H]3O)c(O)c2o1`, the Potency entry in experiment [1], in experiment [2], in experiment [3] and in experiment [4] was “inactive” throughout.
As for `C=C1[C@H]2O[C@H]2[C@@H](OC(C)=O)[C@@]2(C)[C@@H](OC(C)=O)C[C@@H](OC(C)=O)[C@@](C)(O)[C@@H]2[C@@H](OC(C)=O)[C@@]2(O)[C@@H](C)C(=O)O[C@H]2[C@H]1Cl`, the Potency result in experiment [1], in experiment [2], in experiment [3] and in experiment [4] was “inactive” throughout.
